# Assay outcomes: PubChem, National Center for Advancing Translational Sciences (NCATS)
# Nrf2 activator: activators of Nrf2 (ARE) signaling | AREc32 ARE-luciferase reporter (MCF7-derived line), luminescence, 24 h | Potency, µM (top dose mostly 46.1 µM), inactives show at the highest dose activation, most hits filed as activators | hit rate 0.31% among 410,000 | AID 624171; note: % of control where 0% means no effect; nearly all actives have a fitted effect of over 65% in size
#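 ARE activation measured as luciferase luminescence (Steady-Glo, 30 min RT) in AREc32_Fluc cells after 24 hr compound exposure at 37 deg C, 5% CO2; cells seeded overnight at 1000/well in OPTI-MEM, 5% FBS.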
# Rango complex inh: prevents formation of the Rango-importin beta complex; AID 540263; Q14974; hit rate 0.031% among 340,000; Rango CFP/YFP FRET sensor + importin beta, 45 min; Potency, µM (top dose mostly 92.2 µM), without a hit: at the highest dose inhibition of complex formation; calls by dose curve;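 note: 0% = DMSO wells and 100% = buffer wells lacking importin beta; nearly all actives have a fitted effect of over 15% in size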
# Target sequence (Q14974 whole entry, looked up): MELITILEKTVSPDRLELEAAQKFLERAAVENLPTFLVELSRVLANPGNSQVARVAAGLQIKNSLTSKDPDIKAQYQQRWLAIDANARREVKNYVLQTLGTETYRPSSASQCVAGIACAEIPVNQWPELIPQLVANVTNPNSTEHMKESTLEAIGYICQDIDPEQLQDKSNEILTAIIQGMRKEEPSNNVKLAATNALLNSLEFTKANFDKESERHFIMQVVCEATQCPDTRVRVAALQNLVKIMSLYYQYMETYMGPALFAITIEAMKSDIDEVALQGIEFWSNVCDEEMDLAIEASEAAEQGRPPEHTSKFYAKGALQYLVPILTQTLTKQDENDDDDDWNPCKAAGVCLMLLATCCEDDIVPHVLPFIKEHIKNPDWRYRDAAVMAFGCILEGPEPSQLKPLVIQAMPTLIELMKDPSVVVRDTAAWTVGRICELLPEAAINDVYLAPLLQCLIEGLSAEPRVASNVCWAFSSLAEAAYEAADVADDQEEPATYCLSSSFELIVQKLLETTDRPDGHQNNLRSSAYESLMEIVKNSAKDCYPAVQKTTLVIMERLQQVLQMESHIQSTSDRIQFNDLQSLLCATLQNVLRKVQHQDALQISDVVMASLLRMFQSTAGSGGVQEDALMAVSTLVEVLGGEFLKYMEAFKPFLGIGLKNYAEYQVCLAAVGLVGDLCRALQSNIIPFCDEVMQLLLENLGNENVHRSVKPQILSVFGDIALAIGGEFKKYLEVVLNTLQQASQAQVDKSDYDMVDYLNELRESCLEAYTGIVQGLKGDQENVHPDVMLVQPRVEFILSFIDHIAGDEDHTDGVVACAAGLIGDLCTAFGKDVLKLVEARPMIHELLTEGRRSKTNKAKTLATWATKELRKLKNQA
#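 FRET biosensor (snurportin 1 IBB flanked by EYFP and cerulean), 50 nM, with compound 5 min, then 0.125 microM importin beta in PBS, 1 mM DTT, 0.02% Tween-20, 0.1% BSA. CFP/YFP ratio read after 45 min at room temperature; pre-read flags interference.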
# A549 viability: A549 cytotoxicity, counter-screen for Nrf2 inhibitors; A549 ARE-Fluc cells, CellTiter-Fluor viability, 18-24 h; hit rate 0.16% among 390,000; Potency, µM (highest dose often 46 µM), without a hit: top-dose activity change, negative = cytotoxicity, usual class: inhibitors; note: % is set by controls: 0 for no effect and ±100 for the full control effect
#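 Cytotoxicity counterscreen: CellTiter-Fluor fluorescence was measured in A549 ARE_Fluc cells after 18-24 h of compound exposure in a concentration series. The subsequent BugLite luminescent read reports ARE-luciferase activity.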
# Nrf2 block: Nrf2 pathway inhibition | Potency, µM (top dose mostly 46 µM), inactives show at the highest dose activity change, negative = inhibition, actives largely listed as inhibitors | A549 ARE-Fluc reporter, luciferase luminescence, 18-24 h | hit rate 2.1% among 360,000 | AID 504444; note: % is set by controls: 0 for no effect and ±100 for the full control effect; nearly all actives have a fitted effect of over 60% in size
#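 Reporter: ARE-Fluc in A549. Exposure: 18-24 h, 37 °C, 5% CO2, 5% FBS OPTI-MEM. Readouts: fluorescent cytotoxicity (CellTiter-Fluor), then luminescent Nrf2 signal after BugLite.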
# Rango dissoc inh: prevents RanGTP from dissociating the Rango-importin beta complex. O95149+P62826. Biochemical FRET Rango-importin beta, RanGTP-induced dissociation. Potency, µM (doses to about 46.1 µM), for inactives: top-dose activity change, negative = inhibition. hit rate 0.071% among 340,000; calls by dose curve; note: % of control where 0% means no effect; nearly all actives have a fitted effect of over 45% in size
#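 Rango (0.1 uM)–importin beta (0.25 uM) complex; RanGTP-RCC1 trigger; 45 min RT; CFP/YFP FRET read.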
# An asterisk follows results filed as active; u = inconclusive; x = not tested or not shown; ! = not active in a repeat; [ ] = remark or other dose. In the library only some 2.3% were active in any assay of this set; here they are far more common. Unless noted, calls come from the whole dose curve; as a rule, active = well fitted curve in the direction sought with a large enough effect; inconclusive = small, poorly fitted or top-dose-only effect, or another doubt; inactive = no such curve, though single readings can be large; an effect the other way counts as inactive or inconclusive. Potency is the fitted concentration of half-maximal effect.
SMILES,Nrf2 activator,Rango complex inh,A549 viability,Nrf2 block,Rango dissoc inh
COCCCNC(=O)c1sc2nc(C)c(C(=O)Nc3ccc(C)cc3C)c(-c3ccccc3Cl)c2c1N,0%,x,-17%,-2%[9.27 µM],x
CCn1cc(S(=O)(=O)N2CCc3ccccc3C2)cn1,5%,0%,17%,-9%,11%
COc1ccccc1CC(=O)NCc1nn(-c2ccccc2)nc1C,0%,2%,4%,-12%,-10%
CC(/C=N/NC(=O)c1cccs1)=C\c1ccco1,14µM*,-4%,1%,u,-4%
CC(OC(=O)c1cccn1C)C(=O)Nc1ccc2c(c1)OCO2 (centres undefined),2%,0%,1%,26µM*,-4%
CN(Cc1nc(Cc2ccccc2F)no1)CC1(N2CCOCC2)CCCCC1,0%,4%,1%,2%,-16%
Cc1c(C(=O)O)oc2ccc(S(=O)(=O)N3CCC(C)CC3)cc12,0%,-5%,-1%,x,-5%
Cc1onc(C(=O)Nc2ccc(OC(F)(F)F)cc2)c1[N+](=O)[O-],3%,2%,0%,11%,-2%
CC(NC(c1ccccc1)c1ccccc1)C(=O)N1CCCc2ccccc21 (centres undefined),2%,5%,2%,-7%,0%
CC(=O)COc1ccc2c(c1C)O/C(=C\c1ccco1)C2=O,u,u,-5%,1%,u
N=c1oc2cc(O)ccc2cc1C(=O)Nc1ccc(Br)cc1,4%,u,3%,21µM*,u
CC(C)c1ccc(C(C)NC(=S)NC2CCCCC2)cc1 (centres undefined),0%,-9%,9%,18µM*,-2%
CCN(Cc1ccccc1)c1ccc(Br)cn1,x,x,7%,23%,x
Cc1ccc(-c2nn(-c3ccccc3)cc2C(=O)NCC2CCCO2)cc1 (centres undefined),4%,-2%,2%,14%,-14%
Nc1c2ccccc2nc2ccccc12,-2%,u,u,21µM*,u
O=C(NC(C(=O)N/N=C/c1cccc2ccccc12)c1n[nH]c(=O)c2ccccc12)c1ccccc1 (centres undefined),11%,-2%,u,u,-3%
O=C1C=C(c2ccc(-c3ccccc3)cc2)C[C@@H](c2ccc(F)cc2)C1,-1%,2%,-1%,6%,-1%
COc1cccc(C(=O)NC(=S)Nc2ccc(N3CCCC3)cc2)c1,6%,-3%,-5%,x,12%
COc1ccc(N2CCN(C(CNC(=O)C(=O)NCc3cccnc3)c3ccco3)CC2)cc1 (centres undefined),0%,-5%,-2%,7%,11%
c1csc(-c2nnc(N3CCOCC3)c3ccccc23)c1,-1%,0%,2%,u,22%
COc1ccc(C(C(=O)NC(C)(C)C)N(C(=O)CCC(=O)Nc2cc(C)on2)c2ccc(C)c(C)c2)cc1 (centres undefined),-1%,-1%,-14%,24%,4%
COc1ccc(-n2nc3c(N4CCCC(C(=O)NCc5ccccc5C)C4)nnc(C)c3c2C)cc1 (centres undefined),-3%,x,18µM*,21µM*,x
O=C(OCC(=O)N1CCCc2ccccc21)c1cc(Br)ccc1O,0%,-1%,-8%,-13%,38%
COc1ccc(-c2sc3ccc(N4CCOCC4)cc3c2C#CCO)cc1,-3%,1%,-9%,16µM*,-19%
Cc1ccc(CNC(=O)c2cc3c(s2)-c2ccc(Cl)cc2SC3)cc1,0%,x,2%,u,x
SMILES,Nrf2 activator,Rango complex inh,A549 viability,Nrf2 block,Rango dissoc inh
COc1ccc(CCNC(=O)c2cc3c(s2)-c2c(C)cccc2OC3)c(OC)c1,1%,x,-6%,21µM*,x
O=C(NCc1ccco1)/C(=C/c1ccc(C(F)(F)F)cc1)c1nc2ccccc2[nH]1,u,u,-1%,u,18µM*
Cc1cc(Cl)ccc1NC(=S)NCCC(c1ccccc1)c1ccccc1,3%,u,u,16µM*,1%
CC(/C=N/n1c(-c2ccncc2)n[nH]c1=S)=C\c1ccco1,7.1µM*,u,21%,16%,1%
O=C(Nc1cccc(Br)c1)c1cccc(OC(=S)N2CCOCC2)c1,9%,2%,-2%,16µM*,9%
NS(=O)(=O)c1ccc(N=Nc2c(-c3ccccc3)[nH]n(-c3nc(-c4ccccc4)cs3)c2=O)cc1,2%,1%,u,4.6µM*,6%
CCOC(=O)c1ccc(NC(=O)CCc2nc(-c3ccc(Cl)cc3)no2)cc1,0%,-1%,-11%,u,0%
O=C(CCNS(=O)(=O)c1cccs1)NCc1ccccc1,0%,0%,-2%,23%,11%
Cc1cccc(NC(=O)Cc2csc(COc3cccc(C)c3)n2)c1,4%,x,-2%,-2%,x
CCOP(=O)(OCC)C(C)(C)NC(=O)Nc1ccc(Cl)c(Cl)c1,0%,3%,2%,23µM*,-3%
O=C1N/C(=N\N=C\c2ccccn2)SC1Cc1cccc(SC(F)F)c1 (centres undefined),-1%,0%,-19%,16µM*,1%
Cn1nnnc1Sc1ncnc2scc(-c3ccc([N+](=O)[O-])cc3)c12,u,2%,u,18µM*,-12%
CCOC(=O)CNC(=S)N1CCn2c(nc3ccccc32)C1,1%,0%,-1%,-3%,10%
Cc1ccc(C(=O)NNC(=S)NC(=O)c2ccc(Cl)cc2)cc1,-1%,2%,u,16µM*,-21%
Cn1c(SCc2ccc(C#N)cc2)nnc1-c1ccncc1,0%,2%,-3%,5%,2%
Cc1cc(C)c(NC(=S)NCCCSC2CCCCC2)c(C)c1,-1%,-3%,-3%,21µM*,-2%
Cc1ccc(C)c(NC(=O)COC(=O)c2cccc3c2C(=O)c2ccccc2C3=O)c1,0%,0%,-2%,13µM*,4%
CCOc1ccc(NS(=O)(=O)c2ccc(C(=O)N3CCCC(C)C3)cc2)cc1 (centres undefined),0%,0%,-11%,7.3µM*,12%
O=c1c2c(-c3cccs3)csc2ncn1/N=C/c1ccc(OC(F)F)cc1,3%,-4%,u,9.2µM*,17%
CCN(CC)c1ccc2nc3ccc(N)cc3[n+](-c3ccccc3)c2c1,-2%,u,18µM*,15µM*,-35%
CCC12CN3CC(C)(CN(C1)C3c1c[nH]c3ccc(OC)cc13)C2=O (centres undefined),1%,x,6%,1%,x
